Assay outcomes as filed in PubChem BioAssay.
APOBEC3A inh = blocks human APOBEC3A ssDNA deamination; P31941; recombinant A3A, FAM/TAMRA ssDNA deamination fluorescence; inhibition, % at 20 µM; 0.41% of 330,000 active; AID 493011;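 active means at least 40% inhibition at 20 µM here, with at most 30% in a related deaminase screen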;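 further: plate controls were A3A with DMSO for no effect and wells lacking A3A enzyme for full effect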
Target sequence (P31941 whole entry, looked up): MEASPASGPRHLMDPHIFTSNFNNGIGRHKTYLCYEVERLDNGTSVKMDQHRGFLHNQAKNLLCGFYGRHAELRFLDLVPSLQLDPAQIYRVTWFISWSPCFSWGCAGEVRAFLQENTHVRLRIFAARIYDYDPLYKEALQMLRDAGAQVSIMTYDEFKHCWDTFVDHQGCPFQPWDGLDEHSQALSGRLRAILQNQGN
PHOSPHO1 inh = blocks human PHOSPHO1 phosphatase activity | Q8TCT1 | inhibition, % at 13.3 µM | 1.1% of 290,000 active | recombinant PHOSPHO1, absorbance phosphatase assay; in the data active means inhibition above about 60%
Target sequence (Q8TCT1 whole entry, looked up): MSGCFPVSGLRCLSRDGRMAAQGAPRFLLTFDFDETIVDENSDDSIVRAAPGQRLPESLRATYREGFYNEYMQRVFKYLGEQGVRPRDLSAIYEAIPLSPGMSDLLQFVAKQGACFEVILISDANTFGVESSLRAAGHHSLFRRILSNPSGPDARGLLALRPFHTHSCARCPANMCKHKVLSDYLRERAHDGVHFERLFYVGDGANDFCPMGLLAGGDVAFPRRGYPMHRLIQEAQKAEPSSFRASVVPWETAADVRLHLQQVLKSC
aDG glyco up = alpha-DG glycosylation activation. Pro5-aDG cells, alpha-DG glycosylation AlphaScreen (IIH6); 0% Pro5, 100% B10-LARGE cell signal. activation, % at 10 µM. 0.22% of 360,000 active. AID 624168;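 active means activation of at least 8% versus controls, or a plate z-score of at least 8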;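 further: Pro5 are CHO cells carrying HIG-tagged alpha-DG that lacks glycosylation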
ALR H2O2 inh = inhibitors of human sulfhydryl oxidase ALR | 3.8% of 290,000 active | purified ALR, DTT oxidation, H2O2 HRP-luminol luminescence | inhibition, % (no concentration beside the values) | P55789 | AID 485317;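 active means mean replicate inhibition above about 79%, with every replicate also reaching it, limit read from the data; inconclusive means only one of the two criteria met; inactive means mean below limit and not every replicate reaching it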
Target sequence (P55789 whole entry, looked up): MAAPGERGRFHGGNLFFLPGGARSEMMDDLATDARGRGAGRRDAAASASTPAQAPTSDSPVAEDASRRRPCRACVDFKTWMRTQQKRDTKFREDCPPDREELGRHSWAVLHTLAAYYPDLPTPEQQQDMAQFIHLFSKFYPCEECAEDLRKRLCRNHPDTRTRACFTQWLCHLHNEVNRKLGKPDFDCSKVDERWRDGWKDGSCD
rCAG RNA binder = molecules binding r(CAG) RNA repeats | r(CAG) RNA repeat, TO-PRO-1 dye displacement fluorescence | inhibition, % at 3 µM | 1.3% of 370,000 active;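 active means inhibition above the plate cutoff, the mean of all test compounds on that plate plus 3 SD, cut at about 35% in these data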;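 further: 0% = DMSO alone and 100% = 100 µM mitoxantrone as full dye displacement; higher means more dye released from RNA so lower well fluorescence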
A3G deaminase = inhibitors of human APOBEC3G DNA deaminase | Q9HC16 | recombinant A3G, ssDNA deamination FAM/TAMRA fluorescence | inhibition, % at 20 µM | 0.28% of 330,000 active;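 active means inhibition of at least 40% at 20 µM, with no more than 30% in the related APOBEC3A deaminase screen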;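 further: plate controls were DMSO wells with A3G for no effect and wells lacking A3G enzyme for full effect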
* = called active by the depositor; ? = inconclusive; . = no result shown. Hits are enriched below; roughly 5.4% of the tested compounds scored in any of these assays.

SMILES | APOBEC3A inh | PHOSPHO1 inh | aDG glyco up | ALR H2O2 inh | rCAG RNA binder | A3G deaminase
CCOc1ccc(CCNC(=O)CS(=O)(=O)Cc2nc(-c3cccc(OC)c3)oc2C)cc1 | -3.1 | 12.7 | 1.7 | -9.0 | -2.9 | 1.3
CN(Cc1ccccc1F)C(=O)C1CCC(CNS(=O)(=O)c2cccc3cccnc23)CC1 (centres undefined) | . | . | . | . | 6.0 | .
CC(C)C[C@@H]1COc2cc(F)ccc2S(=O)(=O)N1C | . | . | . | . | -2.1 | .
Cc1cc(N)n2nc(C)c(-c3ccccc3)c2n1 | . | 60.1* | 0.1 | 28.4 | 2.1 | .
COCCn1c(SCC(=O)c2cccc(OC)c2)nnc1-c1ccco1 | 3.6 | 31.9 | -0.1 | 93.0* | -0.2 | 0.7
CN(C)c1ccc(NC(=S)c2ccccn2)cc1 | . | -12.3 | 0.0 | 97.6* | 0.7 | .
O=C(C(=O)N1CCCCCC1)c1c[nH]c2ccccc12 | -4.0 | -10.7 | -0.1 | 0.7 | 3.3 | -3.7
COc1ccc(OC)c(NC(=O)CSc2nc3scc(C)c3c(=O)[nH]2)c1 | 1.0 | 15.1 | 0.0 | . | 27.7 | -5.4
O=C(c1ccccc1)c1cccn1CC(=O)N1CCN(c2ccccc2)CC1 | 0.1 | 41.9 | 2.4 | 96.8* | -1.6 | -0.8
COc1ccc(N)cc1CN1CCN(c2ncc(Cc3ccccc3)cn2)CC1 | . | . | . | . | 1.9 | .
CC(C)(C)c1ccc(CC(=O)N2CCC2(C)C(=O)NS(=O)(=O)c2ccc(C#N)cc2)cc1 (centres undefined) | . | . | -0.3 | . | 25.6 | .
CCCCCc1ccnc(CC(=O)c2ccc(OC)cc2)c1 | . | . | -0.1 | . | 5.2 | .
COc1ccc(NC2c3ccccc3C(=O)N2c2cccnc2)cc1 (centres undefined) | 3.0 | 3.6 | 0.0 | 88.3* | -0.1 | 3.9
Oc1c(C(c2ccccc2)N2CCc3ccccc3C2)sc2ncnn12 (centres undefined) | -2.5 | -7.7 | -0.2 | 43.1 | 5.1 | -6.5
S=c1[nH]nc(-c2cccnc2)n1/N=C/c1ccco1 | -0.9 | -94.5 | 0.0 | 18.1 | -1.2 | 35.9
OC(c1ccc2ccccc2c1)c1ncc(-c2cccc3ccccc23)[nH]1 (centres undefined) | . | . | -0.3 | . | 5.6 | .
Cn1ccnc1SCC(=O)Nc1ccc2c(c1)OCO2 | 0.7 | -3.6 | -0.1 | 90.4* | -1.1 | -8.9
CCn1c(SCC(=O)c2ccc(-c3ccccc3)cc2)nnc1-c1ccc(C(C)(C)C)cc1 | . | . | . | . | 9.2 | .
CCC(C)NC(=O)CS(=O)(=O)Cc1nc(-c2cccc(OC)c2)oc1C (centres undefined) | 14.8 | 6.1 | 0.0 | 99.2* | -0.8 | -3.2
CCOC(=O)c1[nH]c(C)c(C(=O)N2CCN(c3ccc(F)cc3)CC2)c1C | -0.3 | 10.5 | 0.2 | 89.7* | -1.8 | -4.7
CC(C)c1ccc(S(=O)(=O)N2CCN(CCC(=O)Nc3ccc(N(C)C)cc3)CC2)cc1 | . | 82.6* | -0.3 | . | -8.8 | .
Cn1cccc1C(=O)N1CCN(S(=O)(=O)c2ccc(Br)s2)CC1 | . | . | . | . | 3.6 | .
COc1cc(OC)cc(C2=Cc3ccccc3C(CC(C)=O)N2c2ccc(C#CC3(N)CCCCC3)cc2)c1 (centres undefined) | . | . | -0.2 | . | 11.1 | .
COc1ccc2cc(C(=O)N3CCCC(Nc4ccc(F)cc4)C3)n(C)c2c1 (centres undefined) | -0.6 | -14.9 | 0.3 | 24.5 | 0.7 | -0.8
COc1ccc(N(CC(=O)Nc2ccccc2C(F)(F)F)C2=NC3CS(=O)(=O)CC3S2)cc1 (centres undefined) | 0.0 | 17.6 | -0.1 | 97.2* | 1.1 | -6.6
SMILES | APOBEC3A inh | PHOSPHO1 inh | aDG glyco up | ALR H2O2 inh | rCAG RNA binder | A3G deaminase
CC(C)Nc1nc(NC(C)C)nc(Oc2ccc(/C=N/O)cc2)n1 | -0.5 | . | 0.0 | . | -7.1 | 1.3
NS(=O)(=O)c1cccc(NC(=O)CSc2nc3ccc(Cl)cc3[nH]2)c1 | 2.6 | 44.0 | -0.1 | 97.1* | 7.7 | -3.0
CC(=O)Nc1ccc(/C=C(\C#N)S(=O)(=O)c2ccc(C)cc2)cc1 | -1.0 | . | 0.1 | -0.6 | 5.6 | 1.1
Cc1ccc(NC2CCCN(C(=O)C3CCCC3)C2)cc1C (centres undefined) | 3.0 | -22.6 | 0.2 | 99.0* | -7.8 | -0.4
O=C(COc1ccccc1C(=O)NCc1ccccc1)Nc1ccc(I)cc1 | . | . | . | . | 11.4 | .
COc1cccc(-c2nc(CS(=O)CC(=O)NCCCOC(C)C)c(C)o2)c1 (centres undefined) | -2.6 | -10.4 | -0.2 | 98.8* | -6.1 | -5.7
CCOC(=O)C1=C(CSc2nc(-c3ccncc3)ccc2C#N)OC(N)=C(C#N)C1c1cccnc1 (centres undefined) | -1.4 | 61.0* | -0.2 | 17.4 | 2.9 | -3.7
COc1ccc(C(=O)CSc2nnc(CNc3ccc(C)cc3C)n2Cc2ccco2)cc1 | -0.9 | 91.3* | 0.1 | . | 0.6 | 17.4
Cc1ccc(-n2c(C)cc(/C=c3/sc4nc5ccccc5n4c3=O)c2C)cc1 | -3.7 | 61.5* | . | -5.5 | . | -6.4
Cc1c(CN2CCC(n3nccc3NC(=O)C3CCOC3)CC2)[nH]c2ccccc12 (centres undefined) | -2.2 | 65.8* | -0.1 | 7.0 | -2.8 | -4.7
CCOC(=O)Cc1c(C)nc2c(-c3ccc(Cl)cc3)c[nH]n2c1=O | -6.4 | -17.5 | 0.0 | 97.8* | 34.2 | -6.9
Cc1ccc(CNc2ccc3c(c2)ncn3C(C)C)cc1 | -6.0 | 21.9 | 0.2 | 93.1* | -8.0 | -7.4
COc1cccc2cc(-c3csc(CCn4nc(C)cc4C)n3)c(=O)oc12 | -2.9 | -20.1 | -0.2 | 97.8* | 12.3 | -6.9
CCOC(=O)CSCC(=O)Nc1cc(C)ccc1C | 2.3 | 3.7 | -0.2 | 98.1* | . | -4.0
COC(=O)[C@@]12CCCCC=C1N(CCc1ccc(Cl)cc1)C(=O)[C@H]2CC(=O)NCc1cccc(C(F)(F)F)c1 | . | . | . | . | 3.5 | .
Cc1cc(N2CCNC[C@@H]2C)ccc1N1C[C@@H](C)O[C@@H](C)C1 | . | . | . | . | 5.0 | .
COC(=O)c1sccc1NC(=O)/C=C/C(=O)O | 1.3 | -9.7 | -0.1 | 21.8 | 0.7 | 1.7
O=C(CN1C(=O)NC2(CCCc3ccccc32)C1=O)NCc1ccco1 (centres undefined) | -11.3 | 4.6 | -0.2 | -5.9 | -0.8 | -6.0
C=CC[n+]1c(C)csc1Nc1ccc(C)cc1 | -1.5 | 19.9 | -0.1 | 98.9* | -4.6 | -3.4
Cc1ccc(CN2CCSc3ccc(C(=O)N4CCOCC4)cc32)cc1 | -2.7 | 43.7 | -0.2 | 98.6* | . | -3.5
O=C(C(=O)N1CCC(CNS(=O)(=O)c2cc(C(F)(F)F)cc(C(F)(F)F)c2)CC1)c1cccs1 | . | . | . | . | -0.3 | .
Nc1nnc(SCC(=O)Nc2ccc(S(=O)(=O)N3CCOCC3)cc2)s1 | 0.6 | 56.7 | -0.1 | 96.2* | . | -3.3
Cc1ccccc1Cn1ccc2ccc(-c3ccc4ccn(Cc5ccccc5)c4c3)cc21 | . | . | . | . | 8.8 | .
c1ccc2c(CSCCc3ccncc3)cccc2c1 | -2.1 | 16.2 | 0.0 | 99.7* | -1.6 | -5.2
CC(C)n1c(=S)[nH]c2ccccc21 | -1.6 | 83.7* | -0.2 | 22.4 | -1.2 | 14.5
CCCCNC(=O)C[C@H]1C[C@@]2(C(=O)OC)C(=C[C@H](C(C)(C)C)O[C@@H]2C)N(CCC2=CCCCC2)C1=O | . | . | . | . | 3.1 | .
C[C@@H](CO)N(CCc1cn(Cc2ccccc2)nn1)S(=O)(=O)c1ccccc1Br | . | . | . | . | 1.4 | .
